FMDV inh: antivirals against foot and mouth disease virus; FMDV antiviral cell-based qHTS; Potency, µM (titrated, usually from 57.9 µM), for inactives: at the highest dose activity change, negative = inhibition, hits mostly inhibitors; 410,000 tested, 1.2% active; calls by dose curve; tested in HEK293T cells; further: read-out not given here; potency means the concentration at half of the fitted maximal effect; nearly all actives have a fitted effect of over 45% in size
VACV mCherry inh: vaccinia inhibition (mCherry reporter); AID 720579; 310,000 tested, 0.63% active; Potency, µM (series often up to 36.5 µM), for inactives: at the top dose activity change, negative = inhibition, actives largely listed as inhibitors; Vaccinia virus mCherry reporter infection, fluorescence; calls by dose curve; tested in A549 cells; further: potency means the concentration at half of the fitted maximal effect; nearly all actives have a fitted effect of over 35% in size
HCMV inh: human cytomegalovirus inhibition. HFF cells, HCMV-luciferase reporter, 72 h; stronger effect = lower value. activity change, negative = inhibition, % at 57.5 µM. 410,000 tested, 4.5% active. AID 1259415; in the data active means activity change below about -60%; inconclusive means no clear call, values can overlap the other calls; inactive means above about -39%
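Two compound doses tested in HFFs infected with HCMV-luciferase, MOI 1 PFU/cell, 72 h at 37C. Lysate luminescence read with OneGlo; data normalized against buffer-only and 10uM Salinomycin inhibitor controls.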
Vaccinia Venus: inhibitors of vaccinia virus (Venus reporter); Potency, µM (series often up to 36.5 µM), without a hit: at the top dose activity change, negative = inhibition, usual class: inhibitors; 330,000 tested, 0.46% active; Vaccinia virus Venus reporter expression, fluorescence; calls by dose curve; tested in A549 cells; further: potency means the concentration at half of the fitted maximal effect; nearly all actives have a fitted effect of over 30% in size
MARV entry inh: inhibitors of Marburg virus binding or cell entry. 300,000 tested, 1.8% active. Potency, µM (titrated, usually from 37.8 µM), inactives show at the top dose activity change, negative = inhibition, actives largely listed as inhibitors. Marburg virus pseudotyped entry inhibition, cell reporter; calls by dose curve; tested in HEK293 cells; further: potency means the concentration at half of the fitted maximal effect
Lassa entry inh: inhibitors of Lassa virus binding or cell entry; Lassa virus pseudotype entry inhibition, cell reporter; Potency, µM (top dose mostly 37.9 µM), for the others: at the top dose activity change, negative = inhibition, most hits filed as inhibitors; 300,000 tested, 1.2% active; AID 540256; calls by dose curve; tested in HEK293 cells; further: potency means the concentration at half of the fitted maximal effect; nearly all actives have a fitted effect of over 50% in size
Starred values were filed as active, the others as inactive; i = inactive; ? = inconclusive; . = no result given; [ ] = remark or other dose. This is a sample that favours compounds with a hit; in the whole collection about 6.5% have one here. On the % scale 0 is the no-effect control and ±100 the full control effect.

SMILES	FMDV inh	VACV mCherry inh	HCMV inh	Vaccinia Venus	MARV entry inh	Lassa entry inh
O=S(=O)(c1ccc(-c2nnc(SCc3nnc(-c4ccccc4)o3)o2)cc1)N1CCCC1	-7%	.	-5	.	-26%	1%
CC(=O)NS(=O)(=O)c1ccc(NC(=O)C(Sc2ccccc2)c2ccccc2)cc1 (configuration not stated)	-22%	.	10	1%	11%	-2%
NS(=O)(=O)c1ccc(Nc2nc(-c3ccc(O)cc3O)cs2)cc1	?	i	-91*	-15%	?	-23%
CN(C)c1ccc(/C=C/c2cnnc3ccccc23)cc1	.	-5%	.	68%	.	.
CCCCC(=O)N/N=C/c1ccc(Sc2cccc3cccnc23)o1	-10%	.	73	?	9%	?
O=C(Nc1ccc(F)cc1)C1C(c2ccccc2)C1(Cl)Cl (configuration not stated)	?	-21%	-68*	-23%	-21%	-6%
COc1ccc(C(=O)Nc2cc(-c3cccc(C)c3)nn2-c2ccccc2)cc1	10%	-3%	38	-24%	.	20%[46.1 µM]
Cc1ccc(NC(=S)Nc2cc(-c3ccccc3)[nH]n2)cc1Cl	1%	-21%	-72*	-10%	-21%[46.1 µM]	.
O=C(NCc1cccnc1)c1cccc(Cl)c1	-1%	.	-61*	-22%	0%	-8%
Oc1ccc(N=Nc2ccccc2C(F)(F)F)c2cccnc12	-7%	?	-97*	?	.	.
COc1ccc(S(=O)(=O)NCCc2csc3nc(-c4ccc(OC)c(OC)c4)nn23)cc1C	38%	-11%	54	-9%	.	-9%[46.1 µM]
NC(=O)N/N=C/c1cn(-c2ccccc2)nc1-c1cccs1	33%	-11%	9	-13%	0%[46.1 µM]	9%
CCOC(=O)C1=C(CN2CCOCC2)NC(=O)NC1c1cc(C)ccc1C (configuration not stated)	.	-16%	-32	-11%	-15%	-15%
CC(Sc1nnc2ccc3ccccc3n12)C(=O)Nc1ccc(Cl)cc1 (configuration not stated)	-7%	-17%	5	-17%	-5%[46.1 µM]	13%[46.1 µM]
Cc1cc(NCCCn2ccnc2)n2ncc(-c3ccc(Cl)cc3)c2n1	3%	13µM*	14	?	?	?
Cc1ccc(Cn2ccc(NC(=O)c3nn(C)cc3[N+](=O)[O-])n2)cc1	-5%	?	-77*	-26%	?	-10%
Cc1nc2ccccc2cc1OCc1ccccc1	-28%	.	-93*	.	-10%	-21%
N=c1ccn(CC(=O)c2ccc(-c3ccccc3)cc2)cc1	?	?	-76*	?	?	?
Clc1ccccc1CN1CCC(Cc2ccccc2)CC1	-2%	-23%	-101*	-17%	?	-4%
CC(C)(C)NC[C@H](O)c1ccccc1Cl	.	.	.	.	15%	.
CCC=CC[C@@]1(C(=O)OC)C=C[C@@H](C)[C@H](c2ccccc2Br)N1C(=O)C(F)(F)F	.	.	.	.	-1%[14.2 µM]	.
CN1/C(=C\C(=O)C(F)F)C(C)(C)c2ccccc21	?	.	10	-14%	3%	-2%
CCc1ccc(CNC(=O)c2cnc3sc(N4CCCC4)nn3c2=O)cc1	-13%	-14%	17	-1%	.	?
CCCC1=Nc2cc(C(=O)NCCCOC(C)C)ccc2Sc2ccccc21	-16%	.	?	.	?	6.5µM*
O=C(O)CCCN1C(=O)/C(=C\C(Cl)=C\c2ccccc2)SC1=S	?	.	-99*	.	.	.
SMILES	FMDV inh	VACV mCherry inh	HCMV inh	Vaccinia Venus	MARV entry inh	Lassa entry inh
CC1CCN(S(=O)(=O)c2ccc([N+](=O)[O-])cc2)CC1	-16%	-15%	-6	-8%	?	-4%[46.1 µM]
COc1ccc(S(=O)(=O)Nc2ccc3c(c2)n(C)c(=O)n3C)cc1C	18%	-8%	156	-17%	?	-18%
Cc1ccc(S(=O)(=O)N(C)C)cc1NC(=S)NC12CC3CC(CC(C3)C1)C2	-28%	.	-37	.	-32%	-24%
CC1(C)Cc2c(ccc3ccccc23)/C(=C/C(=O)N2CCCCC2)N1	?	.	52	-19%	11µM*	-9%
Cc1cccnc1Nc1nc(-c2ccccn2)cs1	-43%	2.5µM*	-106*	3.2µM*	?	7.1µM*
CC1(C(=O)O)CCN1C(=O)c1ccccc1F (configuration not stated)	5µM*	23%	-1	-8%	.	.
Cc1cccc(CNC(=O)CCCN2C(=O)c3cccnc3Oc3ccccc32)c1	-8%	-4%	0	-8%	.	-3%[46.1 µM]
COc1cccc(C(=O)Nc2cccc(-c3nc4ncccn4c3C)c2)c1	30%	-15%[7.34 µM]	74	-10%[7.34 µM]	.	4%[46.1 µM]
Cc1cccc(NC(=O)c2sc3nc(-c4cc5ccc(O)cc5oc4=O)[nH]c(=O)c3c2C)c1	-24%	-20%	-8	70%	.	?
O=C(c1ccc(COc2ccc(Cl)cc2)o1)N1CCN(Cc2ccc3c(c2)OCO3)CC1	.	-22%	-33	-19%	-21%	?
Cc1oc(-c2ccc(C(=O)Nc3ccc(F)cc3F)cc2)nc1COc1ccccc1	-14%	i	?	-20%	.	7%[46.1 µM]
CCCCc1nnc(SCc2cc(=O)c3cc(F)ccc3[nH]2)n1C	-25%	0%	-15	-20%	.	1%[46.1 µM]
Cc1ccc(Nc2nc(N/N=C/c3c[nH]c4ccccc34)nc(N3CCOCC3)n2)cc1	?	?	3	?	0.21µM*	15µM*
O=C(NCCc1ccncc1)[C@@H]1[C@@H](CO)[C@@H]2Cn3c(cccc3=O)[C@H]1N2Cc1ccccc1F	.	.	24	.	.	.
Cc1ccc(S(=O)(=O)/C=C/C#N)cc1	-7%	i	.	-11%	?	2.3µM*
Cc1cccc(COCC(Cc2ccccc2)N2CCN(C(=O)c3ccc(Cl)c(Cl)c3)CCC2=O)c1 (configuration not stated)	?	?	31	?	-45%	15µM*
Cc1ncc2c(c1CNC(=O)/C=C/c1cccs1)CCN(C(=O)C1CCCO1)C2 (configuration not stated)	-16%	-1%	.	-1%	.	.
CC(N)Cc1c[nH]c2ccc(OCc3cccs3)cc12 (configuration not stated)	0%	-28%	?	-12%	21µM*	7%
CCN(CC)S(=O)(=O)c1ccc(-c2nnc(SCc3nnc(-c4ccccc4)o3)o2)cc1	.	?	-18	0.035µM*	?	?
O=C(Cn1nc(CNc2ccc(Br)cc2)[n+]2c1CCCCC2)c1ccc([N+](=O)[O-])cc1	-12%	-19%	-92*	-15%	-18%	-2%
O=C1C(Br)=C(c2ccccc2)C(c2ccccc2)=C1c1ccccc1	3.5µM*	-7%	.	-10%	?	?
CC1CCc2nc3sc4c(c3c(N)c2C1)CCCC4 (configuration not stated)	-10%	i	28	?	?	-7%
